Activity calls are given as the source filed them.
How the values were obtained:
[1] = compound effects on lung adenocarcinoma cell viability – A549, calcein-AM fluorescence, 48 h, basal, profiling panel (AID 1162); details: higher = more signal
[2] = compound effects on differentiated 3T3-L1 adipocyte viability – cell-based, 3T3-L1 adipocytes, calcein-AM fluorescence, 48 h, basal, profiling panel (AID 1163); details: 3T3-L1 adipocytes viability, higher = more signal
[3] = compound effects on hepatocellular carcinoma cell viability – HepG2, calcein-AM fluorescence, 48 h, basal, profiling panel (AID 1164); details: higher = more signal
[4] = compound effects on multiple myeloma cell viability – MM1S, calcein-AM fluorescence, 48 h, basal, profiling panel (AID 1165); details: higher = more signal;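 also: viability of MM1S multiple myeloma cells under basal unstimulated conditions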
[5] = calcein-AM signal in unstimulated myeloma cells – cell-based, calcein-AM fluorescence, 48 h, PK04 Diversity Set, profiling panel (AID 1166); details: RPMI8226 myeloma viability, higher = more signal;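 also: cells grown under basal conditions without added stimulus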
[6] = JC-1 mitochondrial signal, unstimulated HepG2 cells – cell-based, JC-1 fluorescence, 24 h, 100 nL compound, profiling panel (AID 1167); details: HepG2 mitochondrial potential, higher = more signal
[7] = JC-1 mitochondrial signal, unstimulated adipocytes – cell-based, JC-1 fluorescence, 3T3-L1 adipocytes, 24 h, 100 nL compound, profiling panel (AID 1168); details: JC-1 mitochondrial fluorescence, higher = more signal, called active from +8 up or from −8 down
[8] = JC-1 mitochondrial signal, unstimulated myeloma cells – cell-based, JC-1 fluorescence, RPMI8226, 24 h, 100 nL compound, profiling panel (AID 1169); details: JC-1 mitochondrial potential fluorescence, higher = more signal
[9] = JC-1 mitochondrial signal, unstimulated MM1S myeloma – cell-based, JC-1 fluorescence, 24 h, 100 nL compound, profiling panel (AID 1170); details: MM1S mitochondrial potential, higher = more signal
[10] = resazurin metabolic signal in A549 cells – cell-based, resazurin fluorescence, 24 h, PK04 Diversity Set, profiling panel (AID 1171); details: A549 viability, higher = more signal, called active from +8 up or from −8 down
Also: test concentration not given here.

SMILES | z-score [1] | z-score [2] | z-score [3] | z-score [4] | z-score [5] | z-score [6] | z-score [7] | z-score [8] | z-score [9] | z-score [10]
O=C1C[C@@H](O)[C@@H](O)[C@@H]2[C@@H]3C(=O)N(C4CCCCC4)C(=O)[C@@H]3CC[C@@H]12 | 0.112 | 0.0679 | 0.236 | -0.0357 | 0.313 | 0.0325 | -0.907 (inactive) | 0.0121 | -0.377 | -0.732 (inactive)
CO[C@H]1C[C@@H]2C[C@H](O)CC(CC(=O)O[C@@H](C=CCC(C)C)C[C@@H]3CC[C@H](C)[C@@H](C1)O3)O2 | 0.366 | 0.128 | 0.341 | 0.283 | 0.624 | -0.427 | -0.975 (inactive) | 0.392 | -0.49 | -0.0031 (inactive)
CCN1C(=O)[C@H]2[C@H]3[C@H](O)[C@H](O)CC(=NOC(C)CN4CCCc5nc(C)c(C)cc54)[C@@H]3CC[C@H]2C1=O (stereo not given in full) | 0.355 | -0.769 | -0.283 | -1.78 | -0.99 | 0.128 | -0.886 (inactive) | 0.534 | -0.902 | -0.696 (inactive)
CC(C)=NO[C@H](C)c1cn([C@@H]2COC[C@H]2O)nn1 | 0.874 | -0.573 | 0.818 | 0.0495 | -0.275 | 1.01 | 0.0682 (inactive) | 0.183 | -0.593 | -0.483 (inactive)
COC(=O)[C@@H]1CC[C@H](C)[C@@H](c2ccc(C)cc2)N1C(=O)c1ccc(C=NOC[C@@H](O)[C@H]2O[C@@H]3OC(C)(C)O[C@@H]3[C@H]2O)cc1 | 0.685 | -0.175 | -0.827 | -0.546 | -0.525 | -0.874 | -0.269 (inactive) | -1 | -0.732 | -0.089 (inactive)
O=C1[C@H]2[C@H]3[C@H](O)[C@H](O)CC(=NOC[C@@H](O)COCc4ccco4)[C@@H]3CC[C@H]2C(=O)N1c1cccc(Oc2ccccc2)c1 | -0.382 | -0.454 | -1.19 | -0.163 | 0.0958 | -0.0749 | -0.785 (inactive) | 0.688 | -0.105 | 0.0561 (inactive)
CC(CCC(=O)OC[C@H]1O[C@H](C#Cc2ccccc2)C=C[C@@H]1Oc1ccc(C)cc1)=NOC(C)CN1CCCc2nc(C)c(C)cc21 (stereo not given in full) | -0.177 | -0.271 | 0.267 | -2.18 | -1.39 | 0.542 | -2.38 (inactive) | -0.7 | -0.74 | -0.719 (inactive)
C[C@]12CCC3c4ccc(OCC5CO5)cc4CCC3C1CC[C@@H]2O (stereo not given in full) | 0.45 | 0.277 | 0.266 | -2.59 | -1.06 | 1.15 | 0.121 (inactive) | 0.0313 | -0.046 | 2.25 (inactive)
CC(=O)OC[C@H]1O[C@H](CCON=C(C)C)C=C[C@@H]1OC(C)=O | 0.191 | 0.0363 | -0.0004 | -0.719 | -1.12 | -0.331 | -0.681 (inactive) | 0.636 | -0.57 | -0.426 (inactive)
CCN1C(=O)[C@H]2[C@H]3[C@H](O)[C@H](O)CC(=NOC[C@@H](O)[C@H]4O[C@@H]5OC(C)(C)O[C@@H]5[C@H]4O)[C@@H]3CC[C@H]2C1=O | 0.725 | -0.532 | 0.282 | 0.388 | 0.12 | 0.0654 | 0.141 (inactive) | 0.71 | -0.481 | -0.794 (inactive)
Cc1ccc2[nH]c3nc(CCCn4ccnc4-c4ccccc4)nnc3c2c1 | 0.0515 | 0.339 | -0.18 | 1.05 | 0.392 | -0.807 | 1.1 (inactive) | 0.738 | -0.867 | 0.384 (inactive)
CC(CCN1CCc2nc(-c3ccccc3)c(-c3ccccc3)cc2C1)=NO[C@H](C)c1cn([C@H](CO)Cc2ccccc2)nn1 | 0.75 | 0.23 | 0.603 | -1.31 | 0.163 | 2.57 | -1.49 (inactive) | 1.02 | 0.428 | -0.167 (inactive)
CCOC(=O)[C@H](CC(C)C)NC(=O)CCC1CC(OC(=O)NCCc2ccc(F)cc2)CC2(CCCC(COC(=O)NCCOC)O2)O1 (stereo not given in full) | 0.0721 | -1.02 | -0.384 | 0.695 | 0.124 | -1.21 | -0.459 (inactive) | 0.64 | 0.441 | 0.305 (inactive)
COC(=O)CC=C[C@@H](C)[C@@H](C=NOC[C@@H](O)[C@H]1O[C@@H]2OC(C)(C)O[C@@H]2[C@H]1O)OC | 0.218 | 0.0495 | 0.0068 | -0.952 | 0.216 | 0.103 | -0.637 (inactive) | -0.199 | 0.781 | -0.743 (inactive)
COC(=O)[C@H](C)NC(=O)CCC1CC(OC(=O)NCCc2ccc(F)cc2)CC2(CCCC(COC(=O)NCc3ccccc3)O2)O1 (stereo not given in full) | -0.101 | -0.0012 | 0.601 | 0.756 | -0.484 | 0.995 | 0.553 (inactive) | 0.265 | -0.579 | 0.896 (inactive)
C[C@@H]1C=CCC(=O)OC[C@H](C)C(=O)N[C@@H](Cc2ccccc2)C(=O)OC1 | -0.88 | 2.49 | 0.499 | -0.295 | -0.371 | 0.662 | 0.55 (inactive) | 0.803 | 0.382 | 0.168 (inactive)
CC(C)C(=O)N[C@H]1CCCN1C(=O)C=Cc1ccccc1 | -0.0724 | -0.578 | 0.176 | -0.903 | -0.1 | -0.541 | -0.288 (inactive) | 0.6 | -0.0562 | 0.182 (inactive)

SMILES | z-score [1] | z-score [2] | z-score [3] | z-score [4] | z-score [5] | z-score [6] | z-score [7] | z-score [8] | z-score [9] | z-score [10]
CCOC(=O)[C@H](Cc1ccccc1)NC(=O)CCC1CC(OC(=O)NCc2cccc3ccccc23)CC2(CCCC(COC(=O)NCC3CCCCC3)O2)O1 (stereo not given in full) | 0.391 | 0.146 | -0.574 | -0.0497 | -0.68 | -0.00703 | -0.00973 (inactive) | -0.198 | -0.296 | 0.684 (inactive)
CO[C@@H]1COC(=O)[C@H](COCc2ccccc2)NC(=O)CC=C[C@@H](C)[C@H](OC)COC(=O)[C@@H](C)NC(=O)CC=C[C@H]1C | 0.759 | 0.0006 | 0.56 | 0.208 | -1.54 | 0.648 | -0.828 (inactive) | 0.402 | -0.343 | 0.846 (inactive)
COC(=O)CC=C[C@@H](C)[C@@H](C=NOC(C)CN1CCCc2nc(C)c(C)cc21)NS(=O)(=O)c1ccc(C)cc1 (stereo not given in full) | 0.969 | -0.176 | 0.0666 | -1.08 | -0.427 | -0.486 | -0.774 (inactive) | 0.462 | -0.534 | -0.726 (inactive)
COC(=O)CC=C[C@@H](C)[C@@H](C=NOC[C@@H](C)[C@H](OCc1ccccc1)C(C)C)NS(=O)(=O)c1ccc(C)cc1 | 0.0174 | 0.502 | -0.692 | -0.726 | -0.96 | -0.685 | -2.09 (inactive) | -0.129 | -0.00529 | 0.0101 (inactive)
CC(C)=CCCC(C)=CCON=C1C[C@@H](O)[C@@H](O)[C@@H]2[C@@H]3C(=O)N(C4CCCCC4)C(=O)[C@@H]3CC[C@H]12 | -0.529 | -0.735 | -0.0977 | -2.9 | -0.201 | -1.47 | -0.444 (inactive) | -0.467 | -1.4 | -0.587 (inactive)
CCc1cc2c(nc1CC)CCN(CCC(C)=NOCC[C@@H]1C=C[C@H](OC(C)=O)[C@@H](COC(C)=O)O1)C2 | 0.34 | 0.63 | 0.679 | -0.47 | 0.123 | 1.45 | -1.32 (inactive) | 0.578 | -0.13 | 0.29 (inactive)
COC(=O)CC=C[C@@H](C)[C@@H](C=NOC[C@@H](C)[C@H](OCc1ccccc1)C(C)C)OC | -0.37 | -0.0404 | -0.0472 | -0.18 | -0.991 | 0.0695 | -1.61 (inactive) | -0.151 | -0.93 | -0.891 (inactive)
CON(C)C(=O)c1nnc2c(n1)[nH]c1ccccc12 | -0.681 | 0.764 | 0.429 | -0.342 | -0.0375 | -0.88 | 0.471 (inactive) | -0.886 | 0.0753 | 0.447 (inactive)
CCOC(=O)[C@H](CC(C)C)NC(=O)CCC1CC(OC(=O)NCc2ccc3c(c2)OCO3)CC2(CCCC(COC(=O)NCc3ccccc3)O2)O1 (stereo not given in full) | -0.547 | -0.654 | -1.38 | -3.45 | -1.58 | -0.439 | 0.195 (inactive) | 0.0575 | 0.277 | 1.06 (inactive)
CC(C)(C)N1C(=O)[C@H]2[C@H]3[C@H](O)[C@H](O)CC(=NNC(=O)OCc4ccccc4)[C@@H]3CC[C@H]2C1=O | 0.193 | -0.166 | -0.289 | 0.0671 | 0.489 | -0.813 | -0.323 (inactive) | -0.368 | -0.368 | -0.548 (inactive)
CC(CCN1CCCc2nc(C)c(C)cc21)=NO[C@H](C)c1cn([C@H](CO)Cc2ccccc2)nn1 | -0.385 | 0.849 | -0.456 | -0.0916 | -1.88 | 0.0197 | -2.16 (inactive) | 0.136 | 0.859 | -0.254 (inactive)
COC(=O)[C@@H]1CC[C@H](C)[C@@H](c2ccc(Br)cc2)N1C(=O)C(F)(F)F | -0.0701 | -0.0882 | -0.434 | -1.24 | 0.468 | 0.399 | 0.0984 (inactive) | 0.508 | 0.554 | 0.839 (inactive)
CO[C@@H](C(C)C)[C@@H](C)C1OC(=O)CC1O (stereo not given in full) | -0.729 | -0.121 | -0.349 | 0.534 | -0.908 | -0.518 | -0.419 (inactive) | -0.147 | -0.0891 | -0.196 (inactive)
CC(CCN1CCCCc2nc(C)c(C)cc21)=NO[C@H](C)c1cn([C@@H]2COC[C@H]2O)nn1 | 0.368 | -0.807 | 0.251 | 0.287 | 0.0323 | 0.0457 | 0.229 (inactive) | 1.18 | -0.992 | -0.454 (inactive)
CON=C(C)CCN1CCCc2nc(C)c(C)cc21 | 0.604 | 0.542 | 0.926 | -1.56 | -0.0679 | 0.791 | -0.195 (inactive) | 0.538 | 0.11 | 0.161 (inactive)
CC(C)CON=C1C[C@@H](O)[C@@H](O)[C@@H]2[C@@H]3C(=O)N(C(C)(C)C)C(=O)[C@@H]3CC[C@@H]12 | -0.502 | 1.07 | -0.337 | 0.086 | -0.289 | -0.0218 | 0.174 (inactive) | -0.865 | 0.342 | -0.288 (inactive)
